# In PubChem BioAssay (Tox21):
# “And” between values parts separate entries of the source, which are not always exact repeats. Equal values may be shown once. Results filed as inconclusive are left out. Where a call stands in place of a potency, no number is given. More than one record can exist for a structure, and the calls need not agree. The source made the active and inactive calls. Calls come from the whole dose curve; as a rule, active = well fitted curve in the direction sought with a large enough effect in the repeat runs; inconclusive = weak or mixed curves; inactive = no such curve, though single readings can be large; an effect the other way counts as inactive or inconclusive.
# Assay: qHTS RealTime-Glo MT Cell Viability Assay in HepG2 cells - 24 hour (AID 1224867)
# Conditions: RealTime-Glo luminescence; series mostly up to 76.8 µM
# Outline: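 Cell number in HepG2 cultures estimated from NanoLuc luminescence generated by metabolic reduction of a prosubstrate by living cells. The homogeneous, nonlytic format allowed repeated reads at 0, 8, 16, 24, 32 and 40 h of compound exposure.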
# Note: nearly all actives have a fitted effect of over 50% in size.
# Potency is the fitted concentration of half-maximal effect.
row,SMILES,Potency
1,N#CC(Br)Br,inactive
2,CCN(N=O)C(N)=O,inactive
3,Cc1cc(C)cc(C)c1,inactive
4,Oc1c(Cl)c(Cl)c(Cl)c(Cl)c1Cl,inactive
5,COP(=O)(OC)OC,inactive
6,CCC(C)(C)c1ccc(O)cc1,inactive
7,C1=Cc2cccc3cccc1c23,inactive
8,Oc1cc(Cl)ccc1Cl,inactive
9,Cc1ccc(OP(=O)(Oc2ccc(C)cc2)Oc2ccc(C)cc2)cc1,inactive
10,CCN(CC)C(=O)/C(Cl)=C(\C)OP(=O)(OC)OC,inactive
11,Nn1cnnc1,inactive
12,O=[N+]([O-])c1cccc2ccccc12,inactive
13,N#CCCCl,inactive
14,O=S(=O)(Oc1ccc(Cl)cc1)c1ccc(Cl)cc1,inactive
15,C=C(C)C(=O)OCC1CO1 (stereo unspecified),inactive
16,Nc1cccnc1,inactive
17,O=Cc1ccco1,inactive
18,CCCCC(CC)COC(=O)Cl (stereo unspecified),inactive
19,Cc1cc(Cl)ccc1OCCCC(=O)O,inactive

row,SMILES,Potency
1,N[C@@H](Cc1ccc(N(CCCl)CCCl)cc1)C(=O)O,inactive
2,O=C(Nc1ccc(Br)cc1)c1cc(Br)cc(Br)c1O,inactive
3,CCCCCCCCC(=O)NCc1ccc(O)c(OC)c1,inactive
4,Oc1ccc(-c2ccccc2)cc1,inactive
5,c1ccc(N=Nc2ccccc2)cc1,inactive
6,C#C[C@]1(O)CC[C@H]2[C@@H]3CCC4=CC(=O)CC[C@]4(C)[C@H]3CC[C@@]21C,inactive
7,Nc1ccncc1,inactive
8,O=C(CCl)c1ccccc1,inactive
9,O=P(O)(O)CCCl,inactive
10,CCN(CC)N=O,inactive
11,O=P(Oc1ccccc1)(Oc1ccccc1)Oc1ccccc1,inactive
12,N#Cc1cc(Br)c(O)c(Br)c1,inactive
13,CCOc1cc(C=O)ccc1O,inactive
14,CC(C)Oc1cc(-n2nc(C(C)(C)C)oc2=O)c(Cl)cc1Cl,inactive
15,COP(=S)(OC)Oc1ccc([N+](=O)[O-])cc1,inactive
16,COc1ccc(C=O)cc1,inactive
17,C=C(C)[C@H]1Cc2c(ccc3c2O[C@@H]2COc4cc(OC)c(OC)cc4[C@@H]2C3=O)O1,27.9 µM (active) and 27.5 µM (active)
18,c1nc[nH]n1,inactive

# Assay: qHTS RealTime-Glo MT Cell Viability Assay in HEK293 cells - 32 hour (AID 1224868)
# Conditions: RealTime-Glo luminescence; series mostly up to 76.8 µM
# Outline: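 Homogeneous bioluminescent viability format in HEK293 cells (600 cells/well). Following 5 h at 37 C/5% CO2, 23 nL compound was pintooled; the signal was measured repeatedly during 40 h incubation.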
row,SMILES,Potency
1,N#CC(Br)Br,inactive
2,CCN(N=O)C(N)=O,inactive
3,Cc1cc(C)cc(C)c1,inactive
4,Oc1c(Cl)c(Cl)c(Cl)c(Cl)c1Cl,inactive
5,COP(=O)(OC)OC,inactive
6,CCC(C)(C)c1ccc(O)cc1,inactive
7,C1=Cc2cccc3cccc1c23,inactive
8,Oc1cc(Cl)ccc1Cl,inactive
9,Nn1cnnc1,inactive
10,O=[N+]([O-])c1cccc2ccccc12,inactive
11,N#CCCCl,inactive
12,O=S(=O)(Oc1ccc(Cl)cc1)c1ccc(Cl)cc1,inactive
13,C=C(C)C(=O)OCC1CO1 (stereo unspecified),inactive
14,Nc1cccnc1,inactive
15,Cc1cc(Cl)ccc1OCCCC(=O)O,inactive
16,N[C@@H](Cc1ccc(N(CCCl)CCCl)cc1)C(=O)O,5.27 µM (active)
17,CCCCCCCCC(=O)NCc1ccc(O)c(OC)c1,inactive
18,c1ccc(N=Nc2ccccc2)cc1,inactive
19,C#CCOS(=O)OC1CCCCC1Oc1ccc(C(C)(C)C)cc1 (stereo unspecified),13.8 µM (active) and 19.5 µM (active)
20,C#C[C@]1(O)CC[C@H]2[C@@H]3CCC4=CC(=O)CC[C@]4(C)[C@H]3CC[C@@]21C,inactive
21,Nc1ccncc1,inactive
22,O=C(CCl)c1ccccc1,inactive and 49 µM (active)
23,O=P(O)(O)CCCl,inactive
24,O=P(Oc1ccccc1)(Oc1ccccc1)Oc1ccccc1,inactive
25,CCOc1cc(C=O)ccc1O,inactive
26,CC(C)Oc1cc(-n2nc(C(C)(C)C)oc2=O)c(Cl)cc1Cl,34.7 µM (active)
27,COP(=S)(OC)Oc1ccc([N+](=O)[O-])cc1,inactive
28,COc1ccc(C=O)cc1,inactive
29,c1nc[nH]n1,inactive
